Assay results published in PubChem BioAssay AID1159580 (chemical genetic matrix, 2015).
Where “and” joins values, the source holds several entries; their conditions need not be identical. Identical values can stand only once. The campaign covered roughly 5,500 compounds. About 2,000 (36%) were called active. Not shown: some 18% with an inconclusive outcome. Cut-off read from the data, not from the text of the source: active = normalized growth mostly below about 0.91 (no sharp cut-off); inconclusive = no clear call, values can overlap the other calls; inactive = mostly above about 0.92. The list shows a part of the results.

Experiment: chemical genetic growth profiling, strain panel (AID 1159580);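 note: tested at 20 µM; growth read once vehicle control cultures reached saturation at 30 °C; 1 = growth at the plate median or of vehicle wells; lower values mean less growth of the strain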
Settings: S. cerevisiae deletion strains, growth OD

Measured: normalized growth

COc1c(N2CCNC(C)C2)c(F)cc2c(=O)c(C(=O)O)cn(C3CC3)c12 (stereo unspecified)
active: locus YCL016C, strain dcc1, hits give low values 0.899
inactive: locus YAL013W, strain DEP1, hits give low values 0.984 | locus YAL021C, strain ccr4, hits give low values 0.972 | locus YAL026C, strain drs2, hits give low values 0.955 | locus YAL030W, strain snc1, hits give low values 0.985 | locus YBL061C, strain skt5, hits give low values 0.992 | locus YBR009C, strain hhf1, hits give low values 0.968 | locus YBR021W, strain FUR4, hits give low values 0.951 | locus YBR023C, strain chs3, hits give low values 0.982 | locus YBR171W, strain sec66, hits give low values 0.985 | locus YBR229C, strain ROT2, hits give low values 1.01 | locus YBR231C, strain swc5, hits give low values 0.985 | locus YBR279W, strain paf1, hits give low values 0.986 | locus YCL011C, strain gbp2, hits give low values 0.966 | locus YCL029C, strain bik1, hits give low values 1.01 | locus YCL061C, strain MRC1, hits give low values 0.957 | locus YCL069W, strain vba3, hits give low values 0.994 | locus YCR088W, strain abp1, hits give low values 0.973 | locus YDL005C, strain med2, hits give low values 0.998 | locus YDL035C, strain GPR1, hits give low values 1 | locus YDL040C, strain nat1, hits give low values 0.984 | locus YDL074C, strain BRE1, hits give low values 0.965 | locus YDL101C, strain DUN1, hits give low values 1.01 | locus YDL134C, strain PPH21, hits give low values 1.02 | locus YDL185W, strain tfp1, hits give low values 1.01 | locus YDL192W, strain arf1, hits give low values 1.02 | locus YDR001C, strain nth1, hits give low values 0.976 | locus YDR069C, strain doa4, hits give low values 0.99 | locus YDR101C, strain arx1, hits give low values 0.993 | locus YDR137W, strain rgp1, hits give low values 0.883 | locus YDR150W, strain NUM1, hits give low values 1.02 | locus YDR159W, strain sac3, hits give low values 0.867 | locus YDR162C, strain NBP2, hits give low values 1.01 | locus YDR195W, strain ref2 1 | locus YDR297W, strain sur2, hits give low values 0.982 | locus YDR318W, strain mcm21, hits give low values 1 | locus YDR334W, strain swr1, hits give low values 0.981 | locus YDR335W, strain msn5, hits give low values 0.972 | locus YDR388W, hits give low values 0.993 | locus YDR392W, strain spt3, hits give low values 0.797 | locus YDR502C, strain sam2, hits give low values 0.996 | locus YEL003W, strain gim4, hits give low values 0.969 | locus YEL037C, strain rad23, hits give low values 0.981 | locus YEL061C, strain CIN8 (second series), hits give low values 0.979 | locus YEL061C, strain CIN8, hits give low values 1.01 | locus YER015W, strain faa2, hits give low values 0.968 | locus YER016W, strain bim1, hits give low values 0.985 | locus YER110C, hits give low values 1.01 | locus YER111C, strain swi4, hits give low values 0.997 | locus YER155C, strain BEM2 (second series), hits give low values 0.976 | locus YER155C, strain BEM2, hits give low values 1.01 | locus YER167W, strain BCK2, hits give low values 0.997 | locus YFR010W, strain ubp6, hits give low values 0.993 | locus YGL078C, strain dbp3, hits give low values 0.995 | locus YGL086W, strain mad1, hits give low values 0.997 | locus YGL167C, strain pmr1, hits give low values 1 | locus YGL173C, strain kem1, hits give low values 0.983 | locus YGL227W, strain vid30, hits give low values 0.978 | locus YGL240W, strain doc1, hits give low values 0.973 | locus YGL248W, strain PDE1, hits give low values 1.01 | locus YGL253W, strain hxk2, hits give low values 0.989 | locus YGR078C, strain PAC10, hits give low values 1.01 | locus YGR135W, strain pre9, hits give low values 0.989 | locus YGR229C, strain SMI1, hits give low values 0.886 | locus YGR252W, strain gcn5, hits give low values 0.978 | locus YHR013C, strain ard1, hits give low values 0.919 | locus YHR027C, strain rpn1, hits give low values 0.984 | locus YHR030C, strain SLT2, hits give low values 1 and 0.99 | locus YHR079C, strain IRE1 (second series), hits give low values 1 | locus YHR079C, strain IRE1, hits give low values 1.02 | locus YHR094C, strain hxt1, hits give low values 0.992 | locus YHR129C, strain ARP1, hits give low values 1 | locus YHR142W, strain chs7, hits give low values 0.954 | locus YHR200W, strain rpn10, hits give low values 0.991 | locus YIL066C, strain RNR3, hits give low values 1.02 | locus YIL073C, strain SPO22, hits give low values 0.967 | locus YIL125W, strain kgd1, hits give low values 1 | locus YIR030C, strain dcg1, hits give low values 0.997 | locus YJL092W, strain hpr5, hits give low values 0.961 | locus YJL095W, strain BCK1 (second series), hits give low values 1 | locus YJL095W, strain BCK1, hits give low values 0.936 and 1.02 | locus YJL115W, strain asf1, hits give low values 0.948 | locus YJL129C, strain trk1, hits give low values 0.96 | locus YJL134W, strain LCB3, hits give low values 1.01 | locus YJL154C, strain vps35, hits give low values 0.993 | locus YJL164C, strain tpk1, hits give low values 0.969 | locus YJL166W, strain qcr8, hits give low values 1 | locus YJL168C, strain set2, hits give low values 1 | locus YJL187C, strain SWE1 (second series), hits give low values 1.02 | locus YJR043C, strain POL32, hits give low values 0.911 | locus YJR066W, strain TOR1, hits give low values 0.94
